The values that follow come from PubChem BioAssay AID1117299 (National Center for Advancing Translational Sciences (NCATS), 2015).

The source made the active and inactive calls. Calls come from the whole dose curve.

For this experiment the following is noted: Ebola virus entry assay, green fluorescence channel.
As a reminder, the AC50 is the concentration giving half of the maximal activity seen. As for `CN(C)CCOc1ccc(/C(=C(/CCCl)c2ccccc2)c2ccccc2)cc1`, the half-maximal activity concentration (AC50) was 1930 nM (active).
As to `CCN(CC)CCNC(=O)c1c(C)[nH]c(/C=C2\C(=O)Nc3ccc(F)cc32)c1C`, the call was inactive.
On to `COc1cc2c(c(OC)c1OC)-c1ccc(OC)c(=O)cc1[C@@H](NC(C)=O)CC2`, for which the AC50 is 96.8 nM (active).
As for `COC(=O)Nc1nc2ccc(C(=O)c3cccs3)cc2[nH]1`, the AC50 is 685 nM (active).
As to `CC[C@H]1OC(=O)[C@H](C)[C@@H](O[C@H]2C[C@@](C)(OC)[C@@H](O)[C@H](C)O2)[C@H](C)[C@@H](O[C@@H]2O[C@H](C)C[C@H](N(C)C)[C@@H]2O)[C@](C)(O)C[C@@H](C)CN(C)[C@H](C)[C@@H](O)[C@]1(C)O`, the AC50 was 7690 nM (active).
With `CCC1=C[C@@H]2CN(C1)Cc1c([nH]c3ccccc13)[C@@](C(=O)OC)(c1cc3c(cc1OC)N(C)[C@H]1[C@@](O)(C(=O)OC)[C@H](OC(C)=O)[C@]4(CC)C=CCN5CC[C@]31[C@@H]54)C2`, the AC50 is 109 nM (active).
`CN1CCN(CCCN2c3ccccc3Sc3ccc(C(F)(F)F)cc32)CC1`: the result was inactive.
For the compound `CN1[C@@H]2CC[C@H]1CC(OC(c1ccccc1)c1ccccc1)C2` (stereo not given in full), the AC50 is 3060 nM (active).
For `CC[C@]1(O)C[C@H]2CN(CCc3c([nH]c4ccccc34)[C@@](C(=O)OC)(c3cc4c(cc3OC)N(C=O)[C@H]3[C@@](O)(C(=O)OC)[C@H](OC(C)=O)[C@]5(CC)C=CCN6CC[C@]43[C@@H]65)C2)C1`, the half-maximal activity concentration (AC50) was 217 nM (active).
In the case of `CCCCc1oc2ccc(NS(C)(=O)=O)cc2c1C(=O)c1ccc(OCCCN(CCCC)CCCC)cc1`, the result was inactive.
